Source: the supplement of paper PMC7156485

Tests used:
Details in all cases: concentration: 10 µM; 24 h
HCC1569 [1] = test: cell number relative to DMSO (% of DMSO); higher = more cells (less growth inhibition / toxicity)
Outline: (§1)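 H1.0 nuclear intensity or cell number is stated as percent of the plate control, based on the median of replicates, and HCC1569 values were smoothed for positional effects. These came from HCC1569 and TDF cells treated with compounds at 10 µM for 24 h at 37 °C in triplicate, then fixed in 3.7% formaldehyde and stained with a rabbit anti-H1.0 antibody, an AlexaFluor 647 secondary and DAPI.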

TDF [2] = test: as above
Outline: as §1

TDF [3] = test: H1.0 immunofluorescence intensity relative to DMSO (% of DMSO); higher = stronger H1.0 induction, active = 120 or more
Outline: as §1

HCC1569 [4] = test: H1.0 immunofluorescence intensity relative to DMSO (% of DMSO); higher = stronger H1.0 induction, active = 140 or more
Outline: as §1
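For H1.0 immunofluorescence intensity relative to DMSO in this document: TDF is a line of transformed human dermal fibroblasts of mesenchymal origin.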
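For cell number relative to DMSO in this document: TDF denotes transformed human dermal fibroblasts of mesenchymal origin.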

Row | Structure (SMILES) | cell number (HCC1569 [1]) | cell number (TDF [2]) | H1.0 immunofluorescence intensity (TDF [3]) | H1.0 immunofluorescence intensity (HCC1569 [4])
1 | CC(C)NCC(O)c1ccc2ccccc2c1.Cl (configuration not stated) [Pronethalol.HCl] | 101 | 107 | 86.6 (inactive) | 102 (inactive)
2 | COC1C(OC(N)=O)C(O)C(Oc2ccc3c(O)c(NC(=O)c4ccc(O)c(CC=C(C)C)c4)c(=O)oc3c2C)OC1(C)C.[Na+] (configuration not stated) [Novobiocin.Na] | 103 | 112 | 95.7 (inactive) | 103 (inactive)
3 | COc1cc2ncnc(Nc3ccc(Cl)cc3F)c2cc1OC.Cl | 83.3 | 102 | 95.7 (inactive) | 141 (active)
4 | Cl.Cl.Cl.NCCCCNCCCN [Spermidine trihydrochloride] | 99.7 | 97.2 | 102 (inactive) | 82 (inactive)
5 | CCC1(O)CC2CN(CCc3c([nH]c4ccccc34)C(C(=O)OC)(c3cc4c(cc3OC)N(C)C3C(O)(C(=O)OC)C(OC(C)=O)C5(CC)C=CCN6CCC43C65)C2)C1.O=S(=O)(O)O (configuration not stated) [Vinblastine sulfate salt] | 48.9 | 16.8 | 152 (active) | 132 (inactive)
6 | C[C@H]1CN(C[C@H](Cc2ccccc2)C(=O)NCC(=O)O)CC[C@@]1(C)c1cccc(O)c1 | 94.4 | 102 | 88.5 (inactive) | 107 (inactive)
7 | CCCCCCCCCCCCCCCC(=O)OC1C(SC)OC(C(NC(=O)C2CC(CCC)CN2C)C(C)Cl)C(O)C1O.Cl (configuration not stated) [Clindamycin palmitate.HCl] | 96.5 | 101 | 93.3 (inactive) | 106 (inactive)
8 | NC(=O)N1C(=O)/C(=C(\O)c2cccs2)c2cc(Cl)ccc21 | 101 | 104 | 94.8 (inactive) | 106 (inactive)
